# Bioassay records deposited in PubChem by National Center for Advancing Translational Sciences (NCATS).
# Sfp inh: blocks B. subtilis Sfp PPTase activity; Potency, µM, for inactives: largest response in the series, negative = inhibition, usual class: inhibitors; Q9F4F7; hit rate 3.5% among 310,000; Biochemical Sfp PPTase activity, qHTS;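 note: the enzyme is Sfp with the accession as filed and its product quenches rhodamine fluorescence; 0% = enzyme reaction without inhibitor and -100% = no enzyme wells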
#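 Step 1, compound plus 15 nM Sfp-PPTase, 15 min, room temperature. Step 2, add rhodamine-CoA (5 uM) and BHQ-2-YbbR (12.5 uM). Step 3, read 525/598 nm fluorescence at 0 and 30 min.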
# TDP1 block: inhibitors of human tyrosyl-DNA phosphodiesterase TDP1; recombinant TDP1, AlphaScreen DNA substrate cleavage; Q9NUW8; hit rate 0.28% among 350,000; Potency, µM (highest dose often 130 µM), for inactives: top-dose activity change, negative = inhibition, most hits filed as inhibitors; note: % is set by controls: 0 for no effect and ±100 for the full control effect; nearly all actives have a fitted effect of over 40% in size
# Target sequence (Q9NUW8 whole entry, looked up): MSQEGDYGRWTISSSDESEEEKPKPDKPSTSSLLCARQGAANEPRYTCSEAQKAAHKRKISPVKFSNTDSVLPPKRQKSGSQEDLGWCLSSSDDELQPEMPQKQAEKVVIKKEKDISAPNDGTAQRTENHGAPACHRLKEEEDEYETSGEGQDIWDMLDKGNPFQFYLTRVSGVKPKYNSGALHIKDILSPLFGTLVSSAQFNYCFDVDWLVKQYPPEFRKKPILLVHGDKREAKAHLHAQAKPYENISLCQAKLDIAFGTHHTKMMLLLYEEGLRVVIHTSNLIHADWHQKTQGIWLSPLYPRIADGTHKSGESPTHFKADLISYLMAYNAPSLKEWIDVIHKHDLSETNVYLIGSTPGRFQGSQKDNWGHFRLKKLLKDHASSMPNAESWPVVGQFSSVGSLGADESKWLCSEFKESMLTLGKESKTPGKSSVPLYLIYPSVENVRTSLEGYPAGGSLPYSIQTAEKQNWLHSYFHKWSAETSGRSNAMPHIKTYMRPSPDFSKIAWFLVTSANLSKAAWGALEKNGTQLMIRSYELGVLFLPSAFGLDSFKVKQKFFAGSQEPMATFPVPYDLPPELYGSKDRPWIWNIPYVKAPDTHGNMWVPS
#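 Steps: enzyme plus compound, 15 min RT; add biotin/phosphotyrosine-FITC oligonucleotide (15 nM final), react 5 min; add donor/acceptor beads (10 ug/ml final), 10 min; read AlphaScreen. Tdp1 at 1 nM final.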
# BAZ2B block: inhibitors of human BAZ2B bromodomain | Q9UIF8 | AlphaScreen BAZ2B-H3K14Ac peptide displacement | Potency, µM (top dose mostly 114 µM), inactives show at the top dose activity change, negative = inhibition, most hits filed as inhibitors | hit rate 4.4% among 360,000 | AID 504333; note: % is set by controls: 0 for no effect and ±100 for the full control effect; nearly all actives have a fitted effect of over 60% in size
#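 Compounds, titrated to a top concentration of 110 uM, were incubated 30 min at room temperature with preformed BAZ2B/acetyl-K14 H3 peptide complex (50 nM each). Proximity signal was measured by AlphaScreen after 20 min with beads.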
# JMJD2A Tudor inh: JMJD2A Tudor domain (human) inhibition; AlphaScreen JMJD2A-Tudor / H3K4me3 peptide binding; O75164; hit rate 4.4% among 390,000; Potency, µM (titrated, usually from 114 µM), inactives show at the highest dose activity change, negative = inhibition, most hits filed as inhibitors; note: % is set by controls: 0 for no effect and ±100 for the full control effect; nearly all actives have a fitted effect of over 50% in size
# HP1b chromo inh: HP1-beta chromodomain-methylated histone interaction inhibition; AlphaScreen HP1-beta / biotin-H3K9me3 peptide binding; Potency, µM (doses to about 114 µM), for inactives: at the top dose activity change, negative = inhibition, most hits filed as inhibitors; hit rate 0.56% among 390,000; note: nearly all actives have a fitted effect of over 70% in size
#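 Compound inhibition of the preformed complex between 50 nM HP1-beta and 50 nM biotinylated H3K9me3 peptide was read by AlphaScreen. Buffer was PBS pH 7.4 with 0.01% Tween-20. Incubations ran 30 min at room temperature, with 10 ug/mL donor/acceptor beads.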
# G9a block: G9a (human) methyltransferase inhibition; G9a H3K9 monomethylation, AlphaScreen, 2 h; Potency, µM (highest dose often 102 µM), for inactives: top-dose activity, negative = inhibition, usual class: inhibitors; hit rate 8.8% among 350,000; Q96KQ7; note: % is set by controls: 0 for no effect and ±100 for the full control effect; nearly all actives have a fitted effect of over 75% in size
#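 Enzyme 20 nM + cpd, 15 min RT; add b-H3K9 pep 500 nM / SAM 20 uM; 2 h RT; anti-H3K9me1 Ab 0.5 ug/mL + SA donor / anti-rabbit acceptor beads 20 ug/mL each, 10 min; AlphaScreen read.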
# The depositor's hits bear a star; ? = inconclusive; . = no result shown; [ ] = remark or other dose. The list is not random: actives were taken first. Their share in the collection is about 12%. Calls come from the whole dose curve; as a rule, active = well fitted curve in the direction sought with a large enough effect; inconclusive = small, poorly fitted or top-dose-only effect, or another doubt; inactive = no such curve, though single readings can be large; an effect the other way counts as inactive or inconclusive. Potency is the fitted concentration of half-maximal effect.
SMILES,Sfp inh,TDP1 block,BAZ2B block,JMJD2A Tudor inh,HP1b chromo inh,G9a block
Nc1nc(SCC(=O)Nc2ccc(OCc3ccccc3)cc2)n[nH]1,7.2%,70.8µM*,-22.5%,-24.6%,65.9%,-0.2%
Cc1cc(C)nc(SCC(=O)Nc2ccc3c(c2)OCO3)n1,-1.1%,1.1%,3.9%,-1.5%,58.7%,.
Cc1cc(OCC(=O)N2CCOCC2)ccc1[N+](=O)[O-],18.2%,.,-3.6%,-2.7%,26.0%,-8.9%[59 µM]
Cc1cc(OCCN2CCOCC2)ccc1[N+](=O)[O-],?,-13.2%,50.1µM*,0.708µM*,?,7.94µM*
O=C1NC(=S)N/C1=C/c1cc([N+](=O)[O-])ccc1N1CCOCC1,-4.7%,1.1%,10.9%,-33.0%,-12.9%,?
CCC1CCCCN1c1nc(-c2cccc(OC)c2O)nc2ccccc12 (centres undefined),-8.1%,5.9%,?,?,-24.9%,39.8µM*
O=C1CC(=O)N(Cc2ccco2)C(=O)N1,50.1µM*,10µM*,39.8µM*,4.47µM*,-78.6%,?
COc1cccc(C(=O)C(C#N)=C(SC)SC)c1,3.98µM*,5.1%,-23.5%,-20.1%,-21.7%,39.8µM*
C=C(C)C1CC=C(CN2CCC(C(=O)OCC)CC2)CC1 (centres undefined),-2.2%,-6.1%,-24.8%,2.51µM*,?,?
CCn1cc(-c2n[nH]c(=S)n2-c2ccc(C)cc2Br)c(=O)c2ccc(C)nc21,6.4%,-10.3%,-5.2%,?,55.0%,10µM*
Cn1c(SCc2ccccc2)nnc1-c1cnccn1,-9.7%,5.7%,-17.8%,-3.6%,20.0%,.
CCCCC1=NN(C(=O)c2ccco2)C(O)(C(F)(F)F)C1 (centres undefined),10.1%,-2.4%,1.1%,-10.5%,67.7%,.
COc1ccc(OC)c(NC(=O)c2ccc(-c3nc(CSc4ccccc4)c(C)o3)cc2)c1,.,0.0%,?,-20.7%,33.2%,?
CCCCn1cnc2c(c(-c3ccccc3)c(-c3ccccc3)n2Cc2ccco2)c1=N,?,4.8%,?,-17.4%,-7.9%,.
CC(C(=O)NCc1ccccc1)N1Cc2ccccc2C1=O (centres undefined),.,0.0%,0.4%,3.0%,20.0%,3.8%[59 µM]
Fc1ccc(-c2n[nH]c(=S)n2/N=C/c2c[nH]c3ccccc23)cc1,-4.3%,-2.8%,7.9%,?,20.1%,1.78µM*
O=[N+]([O-])c1ccc2[nH]c(=S)[nH]c2c1,.,.,.,-51.7%,-1.7%[57 µM],.
O=C(NCc1ccccc1)C(=O)NCC(c1cccs1)S(=O)(=O)c1ccccc1 (centres undefined),.,6.6%,0.3%,-10.6%,8.9%[57 µM],2.5%[59 µM]
Cc1ccc(C(=O)[C@@H]2[C@H]3C4COC(O4)C(=O)[C@@H]3[C@H]3C=Cc4ccccc4N32)cc1 (some centres undefined),-27.6%,16.7%,.,.,.,.
CCOC(=O)/C(=C\c1ccccc1)NC(=O)c1ccccc1,-1.4%,6.0%,4.4%,-9.3%,36.9%,.
COC(=O)c1sc2nc(N)c(C#N)cc2c1N,-17.7%,-9.3%,-31.8%,-15.0%,15.3%,44.7µM*
COc1ccc(CC(=O)N2CCN(c3ccccc3)CC2)cc1,6.6%,5.3%,-21.5%,-0.7%,35.7%,7.2%
Nc1cc2c(cc1[N+](=O)[O-])OCO2,2.4%,.,56.2µM*,?,-11.8%,50.1µM*
COc1ccc(OC)c(/C=C2\Oc3cc(OCC(=O)N4CCC(C(=O)O)CC4)ccc3C2=O)c1,15.8µM*,.,11.0%,-6.1%,31.0%,26.2%[12.7 µM]
O=C1CCc2cc(NS(=O)(=O)c3ccc([N+](=O)[O-])cc3)cc3c2N1CC3,.,-0.5%,2.6%,-18.6%,20.6%,44.7µM*
SMILES,Sfp inh,TDP1 block,BAZ2B block,JMJD2A Tudor inh,HP1b chromo inh,G9a block
Cc1cc(=O)oc2cc(OCC(=O)NCCCn3ccnc3)ccc12,10.6%,3.0%,-19.2%,8.9%,24.8%,-7.4%[59 µM]
O=C(Nc1ccccc1)Nc1ncc([N+](=O)[O-])s1,-5.6%,8.3%,?,-31.0%,-0.8%[57 µM],44.7µM*
COc1ccc(CC(=S)N2CCOCC2)cc1,15.8µM*,0.0%,-1.0%,-18.9%[57.1 µM],?,?
N#Cc1cc(Oc2cccc3cccnc23)c(-n2nnc3ccccc32)cc1C#N,50.1µM*,9.4%,-4.4%,-5.8%,41.8%,?
COc1ccc(N2C(=O)CC(Sc3nnc(-c4ccccc4)o3)C2=O)cc1 (centres undefined),56.2µM*,-4.2%,-0.7%,-6.3%,40.0%,10µM*
COc1cc(CN2CCN(c3cccc(C)c3C)CC2)cc([N+](=O)[O-])c1O,-8.6%,5.0%,50.1µM*,2.24µM*,?,11.2µM*
CC(C)(C)OC(=O)N[C@@H](C(=O)OC(C)(C)C)c1ccc2ccccc2c1,.,0.0%,-0.5%,-13.7%,26.6%,-7.9%[0.501 µM]
C/C=C/C(=O)N1CC2(CC(c3cccc(NC(=O)CCCCC)c3)=NO2)C[C@H]1C(N)=O (some centres undefined),14.1%,0.0%,?,.,.,-0.2%[12.7 µM]
CC(C)C(C(=O)O)N1C(=O)/C(=C/c2ccc(Br)cc2)SC1=S (centres undefined),?,6.9%,.,.,.,.
Cc1ccccc1NS(=O)(=O)c1cc(C(=O)NCc2ccncc2)ccc1Cl,6.6%,6.1%[56.1 µM],-23.5%,-5.1%,42.2%,44.7µM*
OCCOCCN1CCN(Cc2cccc(Oc3ccccc3)c2)CC1,-5.7%,5.6%,.,.,.,.
COc1cccc(C=Nc2cc(C)on2)c1O,-14.7%,-2.2%,-0.6%,-11.5%[57.1 µM],58.7%,?
COCCCNCCCCOc1cccc(Br)c1,5.6%,0.0%,?,2.51µM*,-12.9%,28.2µM*
COc1ccc(CN2CCN(C(=O)c3cc(OC)c(OC)c(OC)c3)CC2)cc1OC,-29.9%,-4.9%,?,2.51µM*,-52.2%,10µM*
Cc1ccc(S(=O)(=O)N2CCN(C(=O)Cc3ccccc3)CC2)cc1C,.,0.1%,4.8%,-20.8%,35.2%,?
COc1ccc(CCN(C)C/C=C/c2ccccc2)cc1OC,-12.7%,.,?,28.2µM*,?,50.1µM*
CN1C(=O)C2(SCC(=O)N2c2ccc(Cl)cc2)c2ccccc21 (centres undefined),.,-0.9%,1.8%,-0.3%,16.5%,-38.9%[59 µM]
